28 molecules from PubChem BioAssay AID720567 (Broad Institute, 2013) can be followed below.

Molecules are shown by their SMILES. Entries with a potency or affinity are not part of this list. The source made the active and inactive calls. How the calls were made is not given here.

The test can be described thus: HEK293 cell cytotoxicity, dose response, cytotoxicity control, dry powder samples (AID 720567). The following applies: plate reader; series mostly up to 15 µM.
As to `CC(=O)N1CCC(=O)c2cc3ccccc3cc21`, the result was inactive. The value for `CCN(CC)CCOc1ccc2c(c1)C(=NNC(=O)c1ccccn1)c1cc(OCCN(CC)CC)ccc1-2` was “inactive”; that for `CCCNS(=O)(=O)c1cccc(C(=O)OCc2cc(=O)oc3cc(OC)ccc23)c1` was “inactive”. The value for `COc1ccccc1OCC(=O)NNC(=O)c1ccoc1C` was “inactive”; that for `Cc1ccc(/C=N/NC(=O)C2COc3ccccc3O2)s1` (stereo not drawn) was “inactive”. The value for `CCOc1ccc(S(=O)(=O)NCc2ccccn2)cc1NC(=O)c1ccccc1F` was “inactive”; that for `CCN(CC)CCC(=O)Nc1cccc2c1C(=O)c1ccccc1C2=O` was “inactive”; that for `Nc1nc(=S)c2ncn([C@@H]3O[C@H](CO)[C@@H](O)[C@H]3O)c2[nH]1` was “inactive”.

On to `Cc1cnc(NC(=O)c2cc(S(=O)(=O)N(C)C)ccc2N2CCCC2)s1`, for which the outcome was inactive. The value for `O=C1CCN(Cc2ccccc2)c2cc3ccccc3cc21` was “inactive”. Consider `CCN(CC)CCCNc1nc2cc(OC)c(OC)cc2c2nc(-c3ccccc3)nn12`, for which the molecule was called inactive. The value for `Brc1ccc(CSc2nnc(-c3ccccc3)o2)cc1` was “inactive”; that for `Cc1cc(=O)[nH]c(N/N=C/c2cc(C)n(CC(F)(F)F)c2C)n1` was “inactive”. The value for `Cc1ccc(C(=O)c2cc([N+](=O)[O-])ccc2N2CCOCC2)cc1C` was “inactive”.

`COc1ccccc1-c1nnc(SCc2ccccc2)o1`: the molecule was classed as inactive.

On to `CCOC(=O)c1ccc(Oc2cc(C)nc(SC)n2)cc1`, for which the molecule was classed as inactive. Regarding `COc1ccc2c(COC(=O)c3cccc(S(=O)(=O)NCC(C)C)c3)cc(=O)oc2c1`, the molecule was called inactive.

For `Cc1[nH][nH]c(=O)c1C(c1ccc(-c2ccc(Cl)c(Cl)c2)o1)c1c(C)[nH][nH]c1=O`, the molecule was classed as inactive. The value for `CC(=O)c1cccc(NC(=O)CSc2ncc(C(=O)Nc3ccccc3)c(=O)n2C)c1` was “inactive”. The value for `CCCCOc1ccccc1C1CC(=O)NC2=C1C(=O)CCC2` (stereo not drawn) was “inactive”. The value for `O=C(Cc1ccccc1)c1nnc(-c2ccccc2)o1` was “inactive”; that for `O=C1CCNc2cc3ccccc3cc21` was “inactive”. In the case of `Cc1ccc(Oc2ccc(S(=O)(=O)N3CCOCC3)cc2C(N)=O)c(-n2nc3ccccc3n2)c1`, the result was inactive. The value for `COc1cc(Nc2c3c(nc4ccccc24)CCCC3)cc(OC)c1OC` was “inactive”; that for `Cc1cc(C)nc(/N=C(\N)Nc2ccc(OCc3ccccc3)cc2)n1` was “inactive”; that for `COc1cc(-c2nnc(SCC3(c4ccc(Br)cc4)OCCO3)o2)cc(OC)c1OC` was “inactive”. The value for `COc1ccccc1CSc1nnc(-c2ccccc2)o1` was “inactive”; that for `COc1ccc(-c2nnc(SCc3ccccc3)o2)cc1` was “inactive”.
